The results in this text go back to PubChem BioAssay (NCI).

Compounds without any hit were thinned out: in the full panel of roughly 83,000, 20% have a hit.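 Step 1: grow cells in 96-well plates. Step 2: add test compound at a single concentration. Step 3: incubate 48 h. Step 4: record percent growth.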 Unmarked numbers belong to inactive results. Activity calls are given as the source filed them. The calls were made as follows: active = growth percent below 10; inactive = the rest.

Common to all, as to assay: NCI-60 one-dose screen, 48 h (100 = growth as untreated, 0 = no growth, -100 = all killed)
Holding throughout (conditions): 10 µM unless noted

For assay [1], the system named is SR leukemia.
The subject of assay [2] is RPMI-8226 leukemia.
For assay [3], the system named is OVCAR-8 ovarian.
Assay [4] concerns OVCAR-5 ovarian.
Assay [5] has as its system OVCAR-4 ovarian.
Assay [6] has as its system SK-OV-3 ovarian.
Assay [7] relates to IGROV1 ovarian.
Assay [8] concerns OVCAR-3 ovarian.
Assay [9] deals with HS 578T breast.
Assay [10] has as its system NCI/ADR-RES ovarian.

On to `COc1ccncc1S(=O)(=O)NC(=O)Nc1ccc(Cl)c(Cl)c1`, for which the growth in assay [1] was 74.8%; in assay [2], 46.2%; in assay [3] it was 97.8%; in [4] it was 89.6%; in assay [5], 95.7%; in assay [6] it was 114%. Also, the growth in assay [7] was 82.7%; in [8], 90%; in assay [9], 93.9%; in assay [10], 89.8%.
`Cc1ccc(S(=O)(=O)NCCNc2nccc(-c3c(-c4cccc(N)c4)nc4sccn34)n2)cc1`: the growth in assay [1] was 95.9%; in [2], 74.7%; in [3], 91.4%; in assay [4] it was 123%; in assay [5], 58.8%; in assay [6] it was 103%. For the same compound, the growth was 86.6% in [7], 87.4% in [8], 99.5% in assay [9] and 90.8% in [10].
For `O=C(NNC(=O)N1c2ccccc2C=Cc2ccccc21)c1ccccc1`, the growth in assay [1] was 96.6%; in [2], 104%; in assay [3], 105%; in assay [4], 103%; in assay [5] it was 103%; in [6] it was 112%. For the same compound, the growth is 110% in assay [7], 113% in assay [8], 109% in assay [9] and 99.8% in assay [10].
Consider `CC1(c2ccc(Cl)cc2)OC(=O)CC(=O)O1`, for which the growth in assay [1] is 78.5%; in assay [2] it was 102%; in assay [3], 105%; in assay [4], 103%; in [5], -2.18% (active); in assay [6], 106%. Besides, the growth was 108% in assay [7], 104% in [8], 105% in [9] and 106% in assay [10].
With `Clc1cc2c(nn1)Nc1ccccc1S2`, the growth in assay [1] is 77.2%; in assay [2], 78.1%; in assay [3], 96.2%; in [4], 100%; in assay [5], 95.3%; in [6], 99%. Moreover, the growth in assay [7] is 27.5%; in assay [8], 117%; in assay [9], 102%; in assay [10] it was 97.5%.
For `Cc1cc(N/N=C/c2nc(-c3ccccc3)oc2C)c2cc(Br)ccc2n1`, the growth was -4.64% (active) in assay [1]; 11.9% in assay [2]; 42.5% in assay [3]; 96.3% in [4]; 1.21% (active) in assay [5]; 78.3% in assay [6]. Further, the growth was 78.6% in [7], 109% in [8], 85.8% in assay [9] and 78.9% in assay [10].
With `CN1CCN(Cc2ccc(NC(=O)c3nc4ccc5[nH]ncc5c4c4c3CCC4)cc2C(F)(F)F)CC1`, the growth was -31.6% (active) in [1]; -37% (active) in assay [2]; -53.8% (active) in assay [3]; 3.19% (active) in [4]; 68.3% in assay [5]; 93.8% in assay [6]. Also, the growth in assay [7] is -80.9% (active); in assay [8], -91.3% (active); in assay [9] it was 85.9%; in assay [10], -40.8% (active).
Regarding `CCCCCc1cc[n+](CC(=O)c2ccc([N+](=O)[O-])cc2)cc1`, the growth in assay [1] is 73.2%; in assay [2], 45.1%; in assay [3] it was 77%; in assay [4], 109%; in assay [5] it was 26.3%; in [6], 93.9%. The growth in [7] was 110%; in assay [8], 58.8%; in assay [9], 106%; in assay [10], 110%.
Take `O=C(c1ccccc1)C1OC1c1ccc([N+](=O)[O-])cc1` (stereo not given): the growth was 33.6% in assay [1]; 55.9% in [2]; 68.9% in assay [3]; 102% in assay [4]; 59.9% in assay [5]; 97.3% in assay [6]. In addition, the growth was 53.4% in assay [7], 59.7% in assay [8], 88.8% in assay [9] and 57.9% in assay [10].
Regarding `N/C(=N\C(N)=N\c1nc2ccccc2s1)c1ccncc1`, the growth was 19.7% in assay [1]; 45.8% in assay [2]; 75.6% in assay [3]; 96.6% in assay [4]; 100% in assay [5]; 89.4% in assay [6]. In addition, the growth was 58.2% in [7], 39.7% in assay [8], 80.3% in [9] and 33% in assay [10].
With `CCCCC(CC)OC(=O)C(Br)CC` (stereo not given), the growth in assay [1] is 94.3%; in assay [2], 113%; in assay [3] it was 101%; in assay [4] it was 106%; in [5], 90.6%; in assay [6], 114%. The growth in assay [7] is 105%; in assay [8] it was 104%; in assay [9], 101%; in assay [10], 98.7%.
For the compound `COc1ccc(-c2nc(N3CCCC3=O)sc2Br)cc1OC`, the growth in [1] was 88.9%; in assay [2] it was 109%; in assay [3], 103%; in [4], 99.2%; in assay [5], 98.2%; in assay [6] it was 115%. Further, the growth in [7] was 113%; in [8] it was 111%; in [9], 100%; in assay [10], 104%.
Consider `CSc1nc2c(c(=O)[nH]1)C(c1ccc(C)cc1)C=C(C(=O)O)N2` (stereo not given), for which the growth was 117% in assay [1]; 112% in [2]; 105% in assay [3]; 114% in assay [4]; 113% in assay [5]; 115% in [6]. Besides, the growth in [7] is 107%; in [8] it was 123%; in assay [9], 86.3%; in assay [10], 109%.
In the case of `CCC1=CCC[C@@]2(C)CCC[C@@]3(C)CCCC(C)(C)[C@]1([O-])[O+]32`, the growth is 112% in assay [1]; 97.9% in assay [2]; 104% in assay [3]; 104% in [4]; 85.1% in assay [5]; 107% in [6]. Besides, the growth in assay [7] was 105%; in [8], 111%; in assay [9] it was 92.8%; in assay [10], 106%.
